Results with a measured potency or affinity are listed apart. Calls of active or inactive are those of the source.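 How the source made its calls: active means cell-killing compounds whose fitted half-effect concentration is at most twice their highest valid dose; inconclusive means flat curve with 30 to 70% signal loss, or poor fit; inactive means the rest.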

The experiment in a line: A549 lung cell viability reduction – CellTiter-Glo luminescence, cherry-pick, cytotoxicity control, dose response (AID 743484). As to conditions: CellTiter-Glo ATP luminescence, 72 h; series mostly up to 26 µM.
`Cc1[nH]c(=S)sc1Cc1ccc(Cl)c(Cl)c1`: the call was inactive.

Turning to `COc1ccc(-n2cc(-c3ccccc3)c3c(N4CCOCC4)ncnc32)cc1`, the call was inactive.

On to `Cc1ccc(S(=O)(=O)N2CC[C@H]3[C@H](CO)Nc4ccc(Br)cc4[C@H]32)cc1`, for which the outcome was inactive.

In the case of `CC[C@H]1OC(=O)[C@H](C)[C@@H](O[C@H]2C[C@@](C)(OC)[C@@H](O)[C@H](C)O2)[C@H](C)[C@@H](O[C@@H]2O[C@H](C)C[C@H](N(C)C)[C@H]2O)[C@](C)(O)C[C@@H](C)[C@@H]2N[C@@H](COCCOC)O[C@H]([C@H]2C)[C@]1(C)O`, the result was inactive.

On to `Cc1ccc(C)c(NC(=O)CSc2nc3nc(-c4cccs4)cc(C(F)(F)F)c3c(=O)[nH]2)c1`, for which the call was inactive.

With `COc1cccc(C(=O)Nc2cc(C)nn2-c2ccccc2)c1OC`, the molecule was classed as inactive.

As to `COc1ccc(Cn2c(-c3ccc(Cl)cc3)c[n+]3ccccc23)cc1`, the molecule was classed as inactive.

Regarding `CCOC(=O)c1c(NC(=O)Cc2cccs2)sc(C)c1C`, the molecule was classed as inactive.

`O=C(O)c1cc([N+](=O)[O-])ccc1NCc1ccccc1`: the result was inactive.

Consider `COc1ccc(Nc2oc(-c3ccco3)nc2S(=O)(=O)c2ccc(F)cc2)cc1`, for which the molecule was called inactive.

With `COC(=O)c1c(NC(=O)CCC(=O)O)sc(Cc2ccccc2)c1C`, the result was inactive.

Consider `CCOc1ccccc1NC(=O)c1ccc2ccccc2c1`, for which the molecule was called inactive.

In the case of `COc1ccc2[nH]c3c(=O)n(CCCCC(=O)NCCC(C)C)c(=S)[nH]c3c2c1`, the result was inactive.

On to `Cc1c(C(=O)O)sc2nc(CSc3ncc(C(F)(F)F)cc3Cl)[nH]c(=O)c12`, for which the outcome was inactive.

Turning to `C[C@@H]1CCCCO[C@H](CN(C)CC2CC2)[C@H](C)CN([C@@H](C)CO)C(=O)c2cc(NC(=O)Nc3cccc4ccccc34)ccc2O1`, the molecule was classed as inactive.

In the case of `C[C@@H]1CCCCO[C@H](CN(C)C(=O)CCCN(C)C)[C@H](C)CN([C@@H](C)CO)C(=O)c2cc(NC(=O)Nc3cccc4ccccc34)ccc2O1`, the result was inactive.

In the case of `CCn1c(-c2cc(-c3ccc(OC(C)C)cc3)nc3ccccc23)n[nH]c1=S`, the outcome was inactive.

On to `Cc1noc(C)c1NC(=O)Nc1ccc2c(c1)C(=O)N([C@H](C)CO)C[C@@H](C)[C@@H](CN(C)C(=O)Nc1ccc3c(c1)OCO3)OCCCC[C@@H](C)O2`, for which the result was inactive.

Turning to `Cc1cc(C)c(OCCNC(=O)c2ccccc2Sc2ccccc2C#N)c(C)c1`, the molecule was called inactive.

For the origin of these results see PubChem BioAssay AID743484 (Broad Institute, 2014).
